Bioassay records as filed in PubChem BioAssay.
A selection: hits, their analogues and other compounds. The true share with any hit is near 2.7%.
CFTR F508del cor = correctors of CFTR F508del function in bronchial epithelial cells | CFBE cells, YFP halide quenching; stimulated with forskolin plus potentiator P3; % fluorescence drop versus neutral controls | activity (quench increase), % at 7.58 µM | actives 0.36% (n = 350,000) | AID 720511;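 active means mean added fluorescence quench of at least 8% versus neutral control, with both replicates also reaching 8%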;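 further: cells transiently co-express mutant CFTR-F508del with the halide-sensitive YFP; corrector assay measuring rescue of mutant channel to the surface after 24 h compound exposure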
Env fusion inh = inhibitors of HIV Env-mediated cell fusion. HeLa-JRFL Env/CEM21 cell fusion, luciferase. inhibition, % at 12.3 µM. actives 1.1% (n = 360,000);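 active means mean replicate inhibition score of at least 50 and every replicate individually at or above 50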
MITF TRPM1 HTS = activators of MITF-driven TRPM1 promoter activity in SK-MEL-5 cells | SK-MEL-5 TRPM1-promoter luciferase, 24 h; % of positive control, neutral wells = 0 | AID 588334 | activation, % at 12.5 µM | actives 0.75% (n = 300,000);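 active means mean activation of at least 80% with every replicate also reaching 80%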
Wnt act = activates Wnt/beta-catenin signaling in a reporter cell assay. activator, plate reader. actives 1.2% (n = 300,000). activation, % at 9.35 µM; in the data active means activation above about 30%, passing the limit was not always enough
INS-1E GSIS act = primary screen for activators of insulin secretion dependent on glucose, INS-1E cells, GLuc reporter luminescence. INS-1E GLuc reporter insulin secretion, 2-3 h. activation, % at 16.6 µM. actives 0.61% (n = 370,000);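 active means lowest replicate activation of at least 40%, so every replicate reaches that level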
Numbers stand for hits; ! = not confirmed by another sample.

Results for Cc1ccc(S(=O)(=O)N(C)C)cc1NC(=O)CCc1ccccc1 ?
CFTR F508del cor: inactive; Env fusion inh: inactive; MITF TRPM1 HTS: inactive; Wnt act: 48.2; INS-1E GSIS act: inactive

What do the screens show for `CO[C@H]1CN(C)C(=O)c2cc(NC(=O)c3ccc4c(c3)OCO4)ccc2OC[C@@H](C)NC[C@@H]1C`?
CFTR F508del cor: inactive; Env fusion inh: inactive; INS-1E GSIS act: inactive

What do the screens show for `COc1cc(/C=C/C(=O)Nc2nnc(CC(C)C)s2)cc(OC)c1OC`?
Env fusion inh: 56.8; MITF TRPM1 HTS: inactive; Wnt act: inactive; INS-1E GSIS act: inactive

How did CCS(=O)(=O)Nc1ccc2c(c1)C(=O)N(C)[C@@H]1CC[C@H](CC(=O)Nc3ccccc3)O[C@H]1CO2 do in these assays?
CFTR F508del cor: inactive; Env fusion inh: inactive; INS-1E GSIS act: inactive

How did c1ccc(-n2ncc3c(NCCN4CCOCC4)ncnc32)cc1 do in these assays?
Env fusion inh: inactive; MITF TRPM1 HTS: inactive; Wnt act: 47

What do the screens show for `O=C(C[C@H]1CC[C@H](NS(=O)(=O)c2cccc(F)c2)[C@@H](CO)O1)NCc1ccc2c(c1)OCO2`?
CFTR F508del cor: inactive; Env fusion inh: inactive; INS-1E GSIS act: inactive

How did COc1ccc(NC(=O)Nc2ccc3c(c2)C(=O)N([C@H](C)CO)C[C@H](C)[C@@H](CN(C)Cc2ccc(Oc4ccccc4)cc2)O3)cc1 do in these assays?
CFTR F508del cor: inactive; Env fusion inh: inactive; INS-1E GSIS act: inactive

What do the screens show for `O=[N+]([O-])c1cccnc1Oc1ccc(C2SCCS2)cc1`?
CFTR F508del cor: inactive; Env fusion inh: inactive; MITF TRPM1 HTS: 103; Wnt act: 51; INS-1E GSIS act: inactive

What do the screens show for `CCCCCc1cc(=O)oc2c(C(CCN3CCCCC3)c3cc(OC)c(OC)c(OC)c3)c(OC)cc(OC)c12` (stereo not given)?
CFTR F508del cor: inactive; Env fusion inh: inactive; MITF TRPM1 HTS: inactive; Wnt act: inactive; INS-1E GSIS act: 58.9

Results for Cc1ccc2[nH]c3c(N4CCN(Cc5ccc6c(c5)OCO6)CC4)ncnc3c2c1 ?
Env fusion inh: inactive; Wnt act: inactive; INS-1E GSIS act: inactive

What do the screens show for `COCCOC(=O)c1[nH]c2c(c1C)C(=O)CC(c1cc(OC)ccc1OC)C2` (stereo not given)?
CFTR F508del cor: inactive; Env fusion inh: inactive; MITF TRPM1 HTS: inactive; Wnt act: inactive; INS-1E GSIS act: inactive

What do the screens show for `CN(C)c1ccc(C(=O)N2CCN(c3cc(C(F)(F)F)nc4ccccc34)CC2)cc1`?
CFTR F508del cor: inactive; Env fusion inh: inactive; MITF TRPM1 HTS: inactive; Wnt act: 55; INS-1E GSIS act: inactive

What do the screens show for `CCCC(=O)Nc1ccc2c(c1)C(=O)N(C)C[C@H](OC)[C@H](C)CN(Cc1ccncc1)[C@@H](C)CO2`?
CFTR F508del cor: inactive; INS-1E GSIS act: inactive

Results for O=c1cc(-c2ccccc2)oc2ccc(Br)cc12 ?
CFTR F508del cor: inactive; Env fusion inh: inactive; MITF TRPM1 HTS: inactive; Wnt act: inconclusive; INS-1E GSIS act: inactive

What do the screens show for `CCOC(=O)c1ccc(NC(=O)c2nn(C)cc2Br)cc1`?
Env fusion inh: inactive; MITF TRPM1 HTS: 83.4; Wnt act: inactive

How did Cc1ccc(-n2nc3c(n2)/C(=N/O)CC/C3=N\O)cc1 do in these assays?
Env fusion inh: inactive; MITF TRPM1 HTS: inactive; Wnt act: 43

How did CC(C)C[C@H](N)c1cn([C@@H](Cc2cc3ccccc3[nH]2)C(=O)N2CCNCC2)nn1 do in these assays?
CFTR F508del cor: inactive; Env fusion inh: inactive; MITF TRPM1 HTS: inactive; Wnt act: inactive; INS-1E GSIS act: inactive

What do the screens show for `C[C@@H]1CN([C@@H](C)CO)C(=O)c2cc(Br)cnc2O[C@H]1CN(C)Cc1ccncc1`?
CFTR F508del cor: inactive; Env fusion inh: inactive; INS-1E GSIS act: inactive

How did Cc1c(C(=O)OCC(=O)NCC2CCCO2)cccc1[N+](=O)[O-] (stereo not given) do in these assays?
CFTR F508del cor: inactive; Env fusion inh: inactive; MITF TRPM1 HTS: inactive; Wnt act: 37; INS-1E GSIS act: inactive

How did O=C(COc1ccc([N+](=O)[O-])cc1Cl)N1CCc2ccccc21 do in these assays?
CFTR F508del cor: inactive; MITF TRPM1 HTS: 119.3; Wnt act: 41.7; INS-1E GSIS act: inactive

Results for CC(=O)Nc1nc(CC(C)C)cc(-c2ccccc2)c1C#N ?
CFTR F508del cor: inactive; Env fusion inh: inactive; MITF TRPM1 HTS: inactive; Wnt act: inactive; INS-1E GSIS act: inactive
